From PubChem BioAssay AID1159580 (chemical genetic matrix, 2015)
Out of some 5,500 compounds screened, about 2,000 (36%) were called active. Not shown: some 18% with an inconclusive outcome. Cut-off read from the data, not from the text of the source: active = normalized growth mostly below about 0.91 (no sharp cut-off); inconclusive = no clear call, values can overlap the other calls; inactive = mostly above about 0.92. Some of the results follow.

Assay: chemical genetic growth profiling, strain panel (AID 1159580);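 note: tested at 20 µM; growth read once vehicle control cultures reached saturation at 30 °C; 1 = growth at the plate median or of vehicle wells; lower values mean less growth of the strain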
Conditions: S. cerevisiae deletion strains, growth OD
[1] = locus YDL101C, strain DUN1, hits give low values
[2] = locus YHR030C, strain SLT2, hits give low values

Measured: normalized growth

OC(CN1CCN(c2nc3ccc(Cl)cc3s2)CC1)Cn1ccc2ccccc21 (stereo not given)
inactive: locus YAR019C, strain CDC15, hits give low values 1 | locus YBL105C, strain PKC1, hits give low values 0.99 | locus YBR135W, strain CKS1, hits give low values 0.991 | locus YBR136W, strain MEC1, hits give low values 0.996 | locus YBR160W, strain CDC28, hits give low values 0.985 | locus YDL017W, strain CDC7, hits give low values 0.996 | locus YDL028C, strain MPS1, hits give low values 0.99 | [1] 0.989 | locus YDL108W, strain KIN28, hits give low values 0.986 | locus YDL132W, strain cdc53, hits give low values 1 | locus YDL214C, strain PRR2, hits give low values 0.92 | locus YDR052C, strain DBF4, hits give low values 1 | locus YDR054C, strain cdc34, hits give low values 0.996 | locus YDR226W, strain ADK1, hits give low values 0.99 | locus YDR477W, strain SNF1, hits give low values 0.935 | locus YER123W, strain YCK3, hits give low values 0.903 | locus YER133W, strain GLC7, hits give low values 0.93 | locus YFL009W, strain cdc4, hits give low values 0.993 | locus YFL029C, strain CAK1, hits give low values 0.989 | locus YFR003C, strain YPI1, hits give low values 0.992 | locus YFR019W, strain FAB1, hits give low values 0.935 | locus YFR028C, strain CDC14, hits give low values 0.995 | locus YGR040W, strain KSS1, hits give low values 0.934 | locus YGR052W, strain FMP48, hits give low values 1.02 | locus YGR092W, strain DBF2, hits give low values 0.96 | [2] 0.864 | locus YHR079C, strain IRE1, hits give low values 0.955 | locus YHR082C, strain KSP1, hits give low values 1.05 | locus YHR205W, strain SCH9, hits give low values 0.97 | locus YIL147C, strain SLN1, hits give low values 0.999 | locus YJL095W, strain BCK1, hits give low values 0.954 | locus YJL128C, strain PBS2, hits give low values 0.942 | locus YJL157C, strain FAR1, hits give low values 0.924 | locus YJR016C, strain ILV3, hits give low values 0.991 | locus YJR066W, strain TOR1 (second series), hits give low values 0.875 | locus YJR066W, strain TOR1, hits give low values 0.991 | locus YKL048C, strain ELM1, hits give low values 0.981 | locus YKL067W, strain YNK1, hits give low values 0.924 | locus YKL101W, strain HSL1, hits give low values 0.942 | locus YKL193C, strain SDS22, hits give low values 0.994 | locus YKL203C, strain TOR2, hits give low values 0.981 | locus YLR113W, strain HOG1, hits give low values 0.864 | locus YLR133W, strain CKI1, hits give low values 0.942 | locus YLR403W, strain SFP1, hits give low values 0.926 | locus YML070W, strain DAK1, hits give low values 0.927 | locus YMR001C, strain CDC5, hits give low values 0.988 | locus YMR205C, strain PFK2 (second series), hits give low values 0.948 | locus YMR277W, strain FCP1, hits give low values 1 | locus YNL006W, strain LST8, hits give low values 0.985 | locus YNL020C, strain ARK1, hits give low values 0.942 | locus YNL161W, strain CBK1, hits give low values 0.982 | locus YNL183C, strain NPR1, hits give low values 1 | locus YNL207W, strain RIO2, hits give low values 1 | locus YNL222W, strain SSU72, hits give low values 0.999 | locus YNL307C, strain MCK1 (second series), hits give low values 0.935 | locus YOL078W, strain AVO1, hits give low values 0.976 | locus YOL136C, strain PFK27, hits give low values 0.912 | locus YOR061W, strain CKA2, hits give low values 0.952 | locus YOR119C, strain RIO1, hits give low values 1.01 | locus YOR231W, strain MKK1, hits give low values 0.947 | locus YOR329C, strain SCD5, hits give low values 0.986 | locus YPL031C, strain PHO85, hits give low values 0.938 | locus YPL153C, strain RAD53, hits give low values 0.959 | locus YPL204W, strain HRR25, hits give low values 0.895 | locus YPL209C, strain IPL1, hits give low values 0.989 | locus YPL256C, strain CLN2, hits give low values 0.938 | locus YPR025C, strain CCL1, hits give low values 0.99 | locus YPR106W, strain ISR1, hits give low values 0.991 | locus YPR111W, strain DBF20, hits give low values 0.967 | strain NNK1, hits give low values 0.974 | strain TSCII, hits give low values 0.995

OC(CN1CCN(c2nc3ccc(Cl)cc3s2)CC1)CN1CCCN(c2ncc(C(F)(F)F)cc2Cl)CC1 (stereo not given)
active: locus YDL134C, strain PPH21, hits give low values 0.0459 | locus YEL061C, strain CIN8, hits give low values 0.0536 | [2] 0.068 | locus YKL190W, strain CNB1, hits give low values 0.0453 | locus YLR039C, strain RIC1, hits give low values 0.0605 | locus YLR085C, strain ARP6, hits give low values 0.0639 | locus YLR262C, strain YPT6, hits give low values 0.0604 | locus YML094W, strain GIM5, hits give low values 0.0664 | locus YNL298W, strain CLA4 (second series), hits give low values 0.0802 | locus YNR030W, strain Alg12, hits give low values 0.0638 | locus YOL006C, strain TOP1, hits give low values 0.0656 | locus YPL241C, strain CIN2, hits give low values 0.0618 | locus YPR135W, strain CTF4, hits give low values 0.16
inactive: locus YAL013W, strain DEP1, hits give low values 1 | locus YBR229C, strain ROT2, hits give low values 0.943 | locus YCL061C, strain MRC1, hits give low values 0.997 | [1] 1.03 | locus YDR150W, strain NUM1, hits give low values 0.942 | locus YGR078C, strain PAC10, hits give low values 1.02 | locus YHR087W, strain rtc3, hits give low values 0.952 | locus YJL187C, strain SWE1, hits give low values 0.995 | locus YJR043C, strain POL32, hits give low values 1.02 | locus YJR075W, strain HOC1, hits give low values 1.01 | locus YLR058C, strain SHM2 (second series), hits give low values 0.999 | locus YMR219W, strain ESC1, hits give low values 1.01 | locus YMR263W, strain SAP30, hits give low values 1.02 | locus YNL153C, strain GIM3, hits give low values 1 | locus YNL322C, strain KRE1, hits give low values 1.03 | locus YPL055C, strain LGE1, hits give low values 0.985
